According to PubChem BioAssay:
Calls of active or inactive are those of the source.

Tests used:
[1] = small molecules captured by biotinylated probe aFSTL3 – biochemical, small-molecule microarray, fluorescence 635/667, stem cell growth factor project, primary screen (AID 1064); conditions: higher = more signal;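 also: measures binding of the biotinylated anti-FSTL3 antibody to printed compounds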
[2] = binders from COS7 lysate, DM2A8 probe, primary screen, torsin A project, cell lysate, small-molecule microarray, fluorescence 635/667 (AID 1065); conditions: higher = more signal, COS7 lysate expressing mutant human TOR1A
[3] = small molecules captured by biotinylated probe aFGF2 – biochemical, small-molecule microarray, fluorescence 635/667, stem cell growth factor project, primary screen (AID 1067); conditions: higher = more signal;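 also: measures binding of biotinylated aFGF2 protein to printed compounds on slides; z-score merges feature fluorescence and signal-to-noise across triplicate slides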
[4] = small molecules captured by biotinylated probe aFGF10 – biochemical, small-molecule microarray, fluorescence 635/667, stem cell growth factor project, primary screen (AID 1071); conditions: higher = more signal;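 also: score merges 667 nm spot intensity and signal to noise from triplicate slides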
[5] = biological target: Neurogenic locus notch homolog protein 2 (Homo sapiens) (UniProt Q04721); experiment: small molecules binding Notch2 protein – biochemical, small-molecule microarray, 635 nm fluorescence, stem cell growth factors, primary screen (AID 1073); conditions: higher = more signal
[6] = biological target: Pro-neuregulin-1, membrane-bound isoform (Homo sapiens) (UniProt Q02297); experiment: small molecules binding neuregulin-1 protein – biochemical, small-molecule microarray, fluorescence 635/667, psychiatric disease protein project, primary screen (AID 1075); conditions: NRG1 binding, 635 nm fluorescence, higher = more signal;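 also: score combines 667 nm spot fluorescence with signal to noise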
[7] = test system: Neuregulin-1 EGF-like domain; experiment: small molecules binding NRG1 EGF domain – biochemical, small-molecule microarray, 635 nm fluorescence, primary screen (AID 1081); conditions: higher = more signal;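 also: binding of the protein to compounds printed on small-molecule microarray slides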
[8] = FRG1 expression reporter modulators in myotubes – cell-based, C2C12 myotubes, firefly/Renilla luciferase, luminescence, FRG1 inhibition for FSHD, primary screen (AID 1084); conditions: FRG1 promoter luciferase, higher = more signal, called active from +8 up or from −8 down
[9] = small molecules captured by biotinylated probe aFST – biochemical, small-molecule microarray, fluorescence 635/667, stem cell growth factor project, primary screen (AID 1086); conditions: higher = more signal;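 also: score merges 667 nm fluorescence with signal-to-noise of each printed compound spot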
[10] = binders of probe aHhip on microarray, primary screen, stem cell growth factor project, biochemical, small-molecule microarray, fluorescence 635/667 (AID 1087); conditions: higher = more signal;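 also: score merges spot fluorescence at 667nm with spot signal to noise ratio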

Chain of Neurogenic locus notch homolog protein 2 (Homo sapiens) (Q04721 whole entry, looked up, canonical isoform): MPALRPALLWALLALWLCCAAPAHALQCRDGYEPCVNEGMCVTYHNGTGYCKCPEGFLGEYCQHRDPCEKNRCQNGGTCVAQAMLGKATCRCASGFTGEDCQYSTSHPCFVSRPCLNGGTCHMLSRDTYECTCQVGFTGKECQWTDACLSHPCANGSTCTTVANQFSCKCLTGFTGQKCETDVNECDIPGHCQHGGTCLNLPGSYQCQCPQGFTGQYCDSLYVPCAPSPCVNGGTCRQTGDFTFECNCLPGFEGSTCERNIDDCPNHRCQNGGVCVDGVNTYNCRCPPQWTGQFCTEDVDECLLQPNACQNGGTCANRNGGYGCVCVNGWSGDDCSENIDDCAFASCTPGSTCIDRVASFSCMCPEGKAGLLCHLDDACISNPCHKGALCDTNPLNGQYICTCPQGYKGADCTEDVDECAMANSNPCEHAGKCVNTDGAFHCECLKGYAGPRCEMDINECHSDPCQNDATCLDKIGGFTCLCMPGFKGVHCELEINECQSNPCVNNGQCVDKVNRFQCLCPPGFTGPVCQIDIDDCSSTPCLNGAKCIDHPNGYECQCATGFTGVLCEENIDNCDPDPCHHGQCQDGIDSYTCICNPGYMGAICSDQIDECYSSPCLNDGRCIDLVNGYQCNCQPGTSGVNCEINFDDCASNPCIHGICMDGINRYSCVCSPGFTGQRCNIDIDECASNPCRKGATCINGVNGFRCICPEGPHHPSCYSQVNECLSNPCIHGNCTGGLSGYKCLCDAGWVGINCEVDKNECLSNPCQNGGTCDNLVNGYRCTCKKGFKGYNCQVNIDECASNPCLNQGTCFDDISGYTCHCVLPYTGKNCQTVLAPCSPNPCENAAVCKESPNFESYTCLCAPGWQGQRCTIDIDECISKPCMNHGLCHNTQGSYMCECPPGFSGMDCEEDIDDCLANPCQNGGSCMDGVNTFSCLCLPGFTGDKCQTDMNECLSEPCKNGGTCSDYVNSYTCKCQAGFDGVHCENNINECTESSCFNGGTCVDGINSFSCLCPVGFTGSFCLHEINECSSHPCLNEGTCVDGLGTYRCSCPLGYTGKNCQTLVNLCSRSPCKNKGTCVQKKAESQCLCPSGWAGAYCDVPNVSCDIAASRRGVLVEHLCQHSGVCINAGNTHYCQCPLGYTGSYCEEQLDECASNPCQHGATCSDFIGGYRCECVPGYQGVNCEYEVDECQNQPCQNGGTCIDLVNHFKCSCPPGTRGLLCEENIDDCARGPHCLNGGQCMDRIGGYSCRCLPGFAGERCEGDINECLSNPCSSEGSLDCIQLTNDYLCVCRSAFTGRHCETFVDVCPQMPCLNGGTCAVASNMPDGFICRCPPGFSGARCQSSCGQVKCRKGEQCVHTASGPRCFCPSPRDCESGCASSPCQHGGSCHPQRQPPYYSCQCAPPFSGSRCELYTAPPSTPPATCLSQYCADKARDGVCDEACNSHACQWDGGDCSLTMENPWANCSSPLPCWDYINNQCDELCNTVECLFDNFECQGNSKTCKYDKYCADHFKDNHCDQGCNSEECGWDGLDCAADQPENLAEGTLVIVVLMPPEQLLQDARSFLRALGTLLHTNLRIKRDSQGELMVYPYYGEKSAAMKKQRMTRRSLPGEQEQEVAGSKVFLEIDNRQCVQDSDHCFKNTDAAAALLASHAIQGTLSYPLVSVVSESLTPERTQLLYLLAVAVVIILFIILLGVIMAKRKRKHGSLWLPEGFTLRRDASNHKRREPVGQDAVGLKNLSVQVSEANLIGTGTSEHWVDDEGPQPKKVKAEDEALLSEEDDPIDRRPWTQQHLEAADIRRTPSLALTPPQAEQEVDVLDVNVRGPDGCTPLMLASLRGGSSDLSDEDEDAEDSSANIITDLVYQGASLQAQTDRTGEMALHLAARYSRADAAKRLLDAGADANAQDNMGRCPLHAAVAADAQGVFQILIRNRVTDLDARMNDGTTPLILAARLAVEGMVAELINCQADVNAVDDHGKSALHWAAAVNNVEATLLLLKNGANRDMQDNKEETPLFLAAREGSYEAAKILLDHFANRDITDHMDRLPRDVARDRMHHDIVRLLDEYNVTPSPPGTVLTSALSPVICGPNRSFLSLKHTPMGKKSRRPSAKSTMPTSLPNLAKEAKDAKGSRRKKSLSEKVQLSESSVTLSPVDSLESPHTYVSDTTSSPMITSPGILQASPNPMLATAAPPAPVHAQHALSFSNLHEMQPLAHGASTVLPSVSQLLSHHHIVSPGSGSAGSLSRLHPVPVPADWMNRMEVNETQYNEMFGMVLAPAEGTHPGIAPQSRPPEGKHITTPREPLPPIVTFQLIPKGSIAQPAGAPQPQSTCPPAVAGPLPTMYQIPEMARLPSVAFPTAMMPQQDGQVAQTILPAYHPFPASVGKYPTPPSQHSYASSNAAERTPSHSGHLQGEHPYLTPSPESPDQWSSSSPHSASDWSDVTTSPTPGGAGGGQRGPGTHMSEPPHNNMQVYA
Chain of Pro-neuregulin-1, membrane-bound isoform (Homo sapiens) (Q02297 whole entry, looked up, the tested form may be a part, canonical isoform): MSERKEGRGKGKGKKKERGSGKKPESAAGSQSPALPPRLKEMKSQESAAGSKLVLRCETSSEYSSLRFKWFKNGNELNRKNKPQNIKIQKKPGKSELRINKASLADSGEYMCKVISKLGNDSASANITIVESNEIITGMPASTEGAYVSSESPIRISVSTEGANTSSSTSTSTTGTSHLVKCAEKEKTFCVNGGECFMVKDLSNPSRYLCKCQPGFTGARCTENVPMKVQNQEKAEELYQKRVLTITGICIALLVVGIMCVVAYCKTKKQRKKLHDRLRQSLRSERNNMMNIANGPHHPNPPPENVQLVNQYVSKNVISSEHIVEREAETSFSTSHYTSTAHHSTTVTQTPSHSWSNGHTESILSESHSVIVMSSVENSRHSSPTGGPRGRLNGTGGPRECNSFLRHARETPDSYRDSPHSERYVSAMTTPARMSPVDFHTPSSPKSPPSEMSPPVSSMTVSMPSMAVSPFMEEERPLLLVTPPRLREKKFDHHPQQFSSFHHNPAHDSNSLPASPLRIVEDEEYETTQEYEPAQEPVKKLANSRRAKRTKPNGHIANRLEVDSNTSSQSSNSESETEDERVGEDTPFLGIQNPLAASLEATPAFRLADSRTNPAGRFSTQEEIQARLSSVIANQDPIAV

SMILES | composite z-score [1] | composite z-score [2] | composite z-score [3] | composite z-score [4] | composite z-score [5] | composite z-score [6] | composite z-score [7] | z-score [8] | composite z-score [9] | composite z-score [10]
C=CCC1=C[C@H]2[C@H]([C@@H]3C=C[C@]2(CC=C)C(=O)[C@]32CO2)[C@@]2(CO2)C1=O | 0.076 | 1.28 | -0.034 | 0.612 | 0.333 | -0.35 | 0.319 | -1.52 (inactive) | 0.501 | 0.0542
COCCOC(=O)N1C(=O)[C@@]2(c3cc(C#CC4(O)CCCCCC4)ccc31)[C@H](C(=O)N1CCCCCCC1)[C@H]1C(=O)O[C@H](c3ccccc3)[C@H](c3ccccc3)N1[C@@H]2c1ccc(O)cc1 | 3.29 | 0.536 | 0.416 | 0.345 | 0.899 | 0.768 | 1.2 | -0.492 (inactive) | 2.81 | 1.11
COC(=O)[C@H]1[C@@H]2COc3ccccc3[C@H]2N[C@H]1C(=O)OC | -0.241 | -0.0479 | -0.139 | 0.255 | 0.419 | 0.281 | 0.428 | 0.44 (inactive) | 0.168 | -0.189
C=CCNC(=O)[C@@H]1[C@H]2C(=O)O[C@H](c3ccccc3)[C@H](c3ccccc3)N2[C@H](c2ccc(OCCO)cc2)[C@@]12C(=O)N(C(=O)OCCOC)c1ccc(C#CC3(O)CCCCCC3)cc12 | 1.33 | 1.16 | 0.126 | 0.552 | 1.42 | 0.508 | 1.03 | 0.132 (inactive) | 0.624 | -0.322
COCCCNC(=O)[C@@H]1c2ccccc2C(=O)N(CC23CC4CC(CC(C4)C2)C3)[C@H]1c1ccc(CO)cc1 | 0.621 | 0.173 | 0.177 | 0.325 | 1.46 | -0.0557 | 1.1 | -2.03 (inactive) | 0.327 | 0.0053
CO[C@H]1COC(=O)[C@H](C)COC(=O)[C@H](Cc2ccccc2)NC(=O)CC=C[C@H]1C | 0.34 | 0.355 | -0.167 | -0.106 | -0.889 | -0.339 | -0.942 | -0.412 (inactive) | 0.0716 | -0.455
C=CC[C@]1(C(N)=O)N=C(c2ccc(OCCCO)cc2)O[C@H]1c1ccccc1CN=[N+]=[N-] | 1.12 | 1.36 | -0.0881 | -0.333 | 0.0233 | 1.87 | 1.34 | 1.2 (inactive) | 0.326 | -0.0994
CC(=O)NCCCC[C@@H]1NC(=O)[C@@H]2C[C@H](C(=O)NCCCCCCN(C)C)[C@H](c3ccc(O)cc3)N2C1=O | -0.438 | 1.71 | 0.0513 | 1.19 | 0.734 | 1.56 | 1.51 | 4.01 (inactive) | 0.541 | 0.797
C[N+](C)(C)CCCCNC(=O)[C@H]1C[C@H]2C(=O)NCC(=O)N2[C@H]1c1cccc(OCCO)c1 | -0.514 | 2.35 | -0.0375 | 1.15 | 0.0841 | 0.309 | 1.43 | 1.73 (inactive) | 0.533 | 0.245
COCCOC(=O)N1C(=O)[C@@]2(c3cc(C#CC4=CCCCC4)ccc31)[C@H](c1ccc(O)cc1)N1[C@H](c3ccccc3)[C@H](c3ccccc3)OC(=O)[C@H]1[C@@H]2C(=O)N1CCCCCCC1 | 2.57 | -0.264 | -0.06 | 0.0509 | 0.521 | 0.292 | 0.359 | 0.0812 (inactive) | 0.547 | 0.294
O=C1OCCC/C=C\[C@H]2OC34C=CCN(CCN5CCOCC5)C(=O)[C@H]3N(CCCCCO)C(=O)[C@@H]4C12 (stereo not given in full) | -0.0623 | -0.658 | -0.174 | -0.156 | -0.822 | -0.179 | 0.65 | 1.48 (inactive) | -0.676 | -0.226
COc1cc(CO)cc(I)c1O[C@H]1C=C(C(=O)NCCO)C[C@@H](N(CC2CCCCC2)C(=O)c2cc3ccccc3oc2=O)[C@@H]1O | -0.336 | -0.0516 | -0.0513 | 0.233 | 0.363 | 0.0577 | 0.377 | -1.48 (inactive) | -0.52 | 0.0722
COc1ccc(CCNC(=O)[C@@]2(c3ccc([N+](=O)[O-])cc3)CC(=O)N(C(C)C)[C@@H]2c2ccc(CO)cc2)cc1 | 0.988 | -0.716 | -0.116 | -0.94 | -1.38 | 1.57 | 0.987 | -1.39 (inactive) | -0.529 | -0.265
CC(C)(C)OC(=O)CC[C@]1(C(=O)NCCN2CCOCC2)N=C(c2ccc(OCCCO)cc2)O[C@H]1c1ccccc1CN=[N+]=[N-] | 0.182 | 1.16 | 0.0402 | 0.07 | 1.24 | 1.73 | 1.42 | 2.72 (inactive) | 0.278 | -0.0672
Cc1ccc(S[C@]2(C(=O)NC(C)C)CC(=O)N(Cc3cc(C(F)(F)F)cc(C(F)(F)F)c3)[C@@H]2c2ccc(CO)cc2I)cc1 | 0.808 | -0.666 | -0.103 | -0.345 | -1.7 | 1.53 | 0.74 | -0.321 (inactive) | -0.666 | -0.0994
CN1C(=O)C2C=CC(C(O)c3ccc(N(C)C)cc3)N(Nc3ccc([N+](=O)[O-])cc3[N+](=O)[O-])C2C1=O (stereo not given) | 1.56 | 0.989 | 0.126 | 0.739 | 1.6 | 1.25 | 1.31 | 2 (inactive) | 1.29 | -0.0296
C=C(CCCC)/C(=C/C[C@H](OC(=O)c1ccncc1)c1cccc(OCCO)c1)c1cc(C(=O)OC)ccc1OC | -0.195 | 0.422 | 0.0346 | 1.05 | -0.0883 | 0.0742 | 0.952 | 5.01 (inactive) | 0.104 | 0.0854
O=C1OCCC=C[C@H]2OC34C=CCN(Cc5ccccc5)C(=O)[C@H]3N(CCO)C(=O)[C@@H]4C12 (stereo not given in full) | 0.672 | -0.465 | -0.183 | -0.575 | -0.607 | -0.419 | -0.574 | 0.135 (inactive) | -0.402 | -0.0645
Cc1ccc(S[C@]2(C(=O)NCCN3CCOCC3)CC(=O)N(C3Cc4ccccc4C3)[C@@H]2c2ccc(CO)cc2I)cc1 | 1.1 | 0.677 | -0.19 | -0.761 | -1.11 | 1.69 | 0.544 | -0.974 (inactive) | 0.336 | -0.0994
COC(=O)Cn1c(C(=O)N2CCCC2)cc2c1C[C@H]1CN(C(=O)c3ccccc3)[C@@](Cc3ccc(OC)cc3)(C(=O)OC)[C@@H]21 | 0.666 | -0.157 | 0.236 | 0.495 | 1.68 | 1.8 | 1.27 | 0.0502 (inactive) | 1.7 | 0.151
COCC(=C=CC[C@H](O)c1ccc(OCCO)cc1)C[C@H](O)c1ccccn1 | -0.103 | 0.628 | -0.156 | -0.106 | -0.499 | 0.508 | 1.27 | 1.61 (inactive) | -0.192 | -0.134
CCN1C(C)=C(C(=O)OC)[C@@H](c2ccccc2)N2C(=O)[C@@]3(C(=O)OC)O[C@@]12[C@@H]1C(=O)N(C)C(=O)[C@@H]13 | -0.217 | 0.139 | -0.0125 | 0.735 | 0.949 | 0.825 | 1.18 | -1.36 (inactive) | 0.264 | -0.0994
CO[C@H]1O[C@H](CO)[C@@H](OC(=O)CCc2ccccc2)[C@@H]2OC(=O)[C@H](Cc3cccc(Br)c3)C/C=C/C[C@@H](Cc3cccc(Br)c3)C(=O)O[C@@H]12 | 0.617 | 0.361 | -0.139 | -0.722 | -1.2 | 0.964 | -0.0592 | -2.01 (inactive) | 0.0729 | -0.134
COCCOC(=O)N1C(=O)[C@@]2(c3cc(C#CCCO)ccc31)[C@H](c1ccc(OCCO)cc1)N1[C@H](c3ccccc3)[C@H](c3ccccc3)OC(=O)[C@H]1[C@@H]2C(=O)NC[C@H](O)c1ccccc1 | -0.484 | 1.04 | -0.0628 | 0.889 | 1.4 | 1.12 | 1.25 | 0.504 (inactive) | 0.788 | 0.152
COc1ccc(CCN2C(=O)[C@@]3(c4ccc([N+](=O)[O-])cc4)CC(=O)N(CC45CC6CC(CC(C6)C4)C5)[C@@H]3c3ccc(CO)cc32)cc1 | 0.188 | -0.063 | 0.0201 | 0.142 | -0.18 | 0.978 | 0.956 | -0.241 (inactive) | -0.0561 | -0.0296
